According to PubChem BioAssay AID624256 (NMMLSC, 2012):
Among all 360,000 compounds or so, about 3,700 (1%) were called active. Roughly 2% stayed inconclusive and do not appear here.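 The calls were made as follows: active = normalized GFP-positive differentiation at or above the plate's own cutoff, the solvent-only control mean plus 3 SD; inconclusive = no clear call, values can overlap the other calls; inactive = the rest.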 Many of the other results were omitted from the sample, so actives are more common in it than they were.

experiment: HoxA9-arrested leukemia cell differentiation promoters – flow cytometry, MLPCN library, primary screen (AID 624256); details: ER-HoxA9 myeloid progenitors, lysozyme-GFP differentiation, at 10 µM; GFP+ MAC1+ double positive: measured here: differentiation confirmed by MAC1 staining, stronger effect = higher value; normalized GFP-positive differentiation: stronger effect = higher value;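 as to GFP+ MAC1+ double positive: cells exposed to compound for four days before flow analysis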;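 as to normalized GFP-positive differentiation: cells exposed to compound for four days before flow analysis; 0% = DMSO wells and 100% = fulvestrant positive control at 5 µM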

Row | SMILES | GFP+ MAC1+ double positive | outcome | normalized GFP-positive differentiation
1 | COC(=O)C[C@@H]1C=C[C@@H](NS(=O)(=O)c2cccc(OC)c2)[C@@H](CO)O1 | 1.6% | inactive | –
2 | COC(=O)[C@@]12C[C@@H](CC(=O)N3CCC(c4ccccc4)CC3)C(=O)N(Cc3ccccc3)C1=CCC(C)(C)C2 | 1.2% | inactive | –
3 | COc1ccc(Cn2c(=S)[nH]c3cc(C(=O)N4CCCCC4)ccc3c2=O)cc1 | 0.2% | inactive | –
4 | CC(=O)c1ccc(S(=O)(=O)N2CCN(c3nc4c(C)c(C)ccc4cc3C#N)CC2)cc1 | 0.3% | inactive | –
5 | CN(C)c1ccc(/C=C2\NC(=S)N(Cc3ccccc3)C2=O)cc1 | 23.7% | – | 207% (active)
6 | Cc1ccc(C(=O)Nc2c(-c3ccccc3)[nH][nH]c2=O)cc1 | 0.3% | inactive | –
7 | COc1cc(C2CC(=O)c3cnc(NC(C)=O)nc3C2)cc(OC)c1OC (centres undefined) | 0.9% | inactive | –
8 | Cc1ccccc1OCC(=O)NCC(=O)OCC(=O)c1ccc2ccccc2c1 | 3.6% | – | 24.5% (active)
9 | N#CC1=C(N)Oc2cc(N)ccc2C1c1ccccc1 (centres undefined) | 0.2% | inactive | –
10 | N#Cc1ccc(-c2nc3c(Cl)cc(C(F)(F)F)cn3c2Cc2ccccc2C(F)(F)F)cc1 | 1.3% | inactive | –
11 | Nc1ccc(S(=O)(=O)NC(=O)c2ccccc2)cc1 | 0.9% | inactive | –
12 | CC(C)Oc1ccc(Cc2n[nH]c(=S)n2Cc2ccccc2)cc1Cl | 0.3% | inactive | –
13 | COCCNc1ncnc2c1ncn2[C@H]1CN(CCN2CCOCC2)C[C@@H](CO)O1 | 1.1% | inactive | –
14 | O=C(NCc1cccnc1)c1cc(C2CCCN(C(=O)CCCc3ccccc3)C2)on1 (centres undefined) | 0.8% | inactive | –
15 | COC(=O)[C@]12CCCCC=C1N(CCC1=CCCCC1)C(=O)[C@H](CC(=O)NCC1CCCCC1)C2 | 1.7% | inactive | –
16 | CC(C)N(C(=O)[C@H]1C[C@H](CC(=O)NCCC2=CCCCC2)C(=O)N2CCc3c([nH]c4cc(CCC(=O)N(C)C)ccc34)[C@]12C)C(C)C | 0.4% | inactive | –
17 | COc1cc(N=Cc2c(O)c3ccccc3oc2=O)c(OC)cc1Cl | 12% | – | 239% (active)
18 | COc1cc(N2CCCC2)c(OC)cc1/C=C(/C#N)c1cccc(Br)c1 | 15% | – | 258% (active)
19 | O=S1(=O)CC(N2CCN(CCO)CC2)CN1Cc1cn(Cc2cccc(Cl)c2)nn1 (centres undefined) | 1.8% | inactive | –

Row | SMILES | GFP+ MAC1+ double positive | outcome | normalized GFP-positive differentiation
20 | CCCNC(=O)c1cc2c(c(-c3cccc(-c4ccc(C#N)cc4)c3)n1)[C@@H](CCO)N(C(=O)CC)C2 | 0.7% | inactive | –
21 | CCN(CC)S(=O)(=O)c1ccc(N2CCCC2)c(NC(=O)c2ccc([N+](=O)[O-])o2)c1 | 5.1% | – | 56% (active)
22 | FC(F)(F)c1cccc(-c2nc3ccccc3n2C(c2ccccc2)c2nc3ccccc3[nH]2)c1 (centres undefined) | 3.2% | inactive | –
23 | COc1ccc(-c2[nH][nH]c(=O)c2NC(=O)c2ccc([N+](=O)[O-])cc2)cc1 | 0.8% | inactive | –
24 | Cc1ccc(Cc2c(-c3ccco3)nc3ccc(Cl)cn23)cc1 | 0.7% | inactive | –
25 | Nc1nc2cc(Cl)ccc2n1N | 1.5% | inactive | –
26 | Cc1cc(=O)oc2c3c(cc(OCC(=O)NCC(O)c4ccccc4)c12)OC(C)(C)CC3 (centres undefined) | 7.8% | inactive | –
27 | CC(=O)Nc1cccc(Nc2ccc(C#N)cc2)c1 | 0.5% | inactive | –
28 | COC(=O)c1ccc2nc(C3CCCCC3)c(Cc3cccc(F)c3)n2c1 | 0.7% | inactive | –
29 | Cc1ccc(-c2csc(NC(=O)C3=COCCO3)n2)cc1C | 0% | inactive | –
30 | O=C(O)c1ccccc1-c1cccc2nncn12 | 0.5% | inactive | –
31 | COC(=O)c1ccc(NCc2cc(O)ccc2O)cc1 | 1.6% | inactive | –
32 | c1ccc2c(c1)CSc1sccc1C2=C1CCNCC1 | 4.3% | – | 87.9% (active)
33 | CN(C)C1CN(Cc2cn(Cc3ccccc3)nn2)S(=O)(=O)C1 (centres undefined) | 1.6% | inactive | –
34 | CN1OC[C@@H]2CN(S(=O)(=O)c3cccc4ccccc34)[C@H](c3ccc(N4CCCCC4)cc3)C[C@@H]21 | 0.8% | inactive | –
35 | CC(C(=O)O)N1C(=O)c2cccc3cccc1c23 (centres undefined) | 1.4% | inactive | –
36 | CCOC(=O)c1c(-c2cccc(C)c2)csc1NC(=O)c1c(-c2ccccc2)noc1C | 15.3% | – | 89% (active)
37 | CC(C)Nc1nc(NCCOc2ccccc2Cl)c2sccc2n1 | 1% | inactive | –
38 | O=S1(=O)CC(N2CCN(Cc3ccccc3F)CC2)CN1Cc1cn(Cc2cccc(C(F)(F)F)c2)nn1 (centres undefined) | 1% | inactive | –

Row | SMILES | GFP+ MAC1+ double positive | outcome | normalized GFP-positive differentiation
39 | N#CCCN(C(=O)COC(=O)c1ccc(S(=O)(=O)N2CCCCCC2)cc1)c1ccccc1 | 0.7% | inactive | –
40 | CCOC(=O)[C@]12CCCC=C1N(CCC1=CCCCC1)C(=O)[C@H](CC(=O)N1CCSCC1)C2 | 4.4% | inactive | –
41 | Cc1cc(C)c(S(=O)(=O)NN=C2c3ccccc3[C@H]3Cc4csc[n+]4[C@@H]23)c(C)c1 | 1.3% | inactive | –
42 | CCOC(=O)C1CCCN(C(=O)c2cccc3ccccc23)CC1 (centres undefined) | 1.7% | inactive | –
43 | COc1ccc(Cn2c(=O)oc3ccccc32)cc1 | 0.5% | inactive | –
44 | CNC(=S)NNC(=O)c1sccc1OCc1ccccc1 | 2.8% | – | 6.37% (active)
45 | Cc1[nH]c2ccccc2c1C(=O)COC(=O)c1c(-c2ccccc2)noc1C | 0.6% | inactive | –
46 | Nc1cccc(-c2cncc(N3CCN(Cc4ccccn4)CC3)n2)c1 | 0.8% | inactive | –
47 | CC(C)c1nc2ccc(C(=O)O)cc2[nH]1 | 15% | – | 15.9% (active)
48 | CCCc1nc2c3ccccc3ccn2c1Cc1ccccc1C(F)(F)F | 1.1% | inactive | –
49 | CSCCC(NS(=O)(=O)c1ccccc1F)C(=O)N1CC=C(c2ccccc2)CC1 (centres undefined) | 1.3% | – | 63.9% (active)
50 | COCCCn1c(=O)/c(=C/c2ccccc2OC(C)C)s/c1=C(\C#N)C(=O)Nc1ccc(C(=O)O)cc1 | 2.8% | – | 20.2% (active)
51 | CCC(C(=O)NC(C)(C)C)n1c(-c2ccccc2)nc2ccccc21 (centres undefined) | 2% | inactive | –
52 | CC(=O)N1C[C@@H](CO)[C@@H](N(C)C(=O)c2ccco2)C[C@H]1c1ccccc1 | 0.1% | inactive | –
53 | Nc1nc2c(Br)ccc(Br)c2cc1C(=O)NCCc1ccccc1 | 0.7% | inactive | –
54 | Cc1ccc(C(=O)Cc2nnc(C)s2)cc1 | 0.7% | – | 113% (active)
55 | Cc1cc(NC(=O)CSc2nc3c(cc2C#N)CCCCC3)no1 | 0% | inactive | –
56 | O=C(CCC(=O)Nc1ccccc1)N/N=C/c1ccccc1F | 0.1% | inactive | –
57 | O=C(CN1C(=O)CSC1=O)N1CCCC(Nc2ccc(F)cc2)C1 (centres undefined) | 0.7% | inactive | –
